Laboratory results: PubChem BioAssay AID1159580 (chemical genetic matrix, 2015)
Values joined by “and” are separate entries in the source; they are usually repeats but may differ in a detail not shown here. Identical values can stand only once. Out of some 5,500 compounds screened, about 2,000 (36%) were called active. Not shown: some 18% with an inconclusive outcome. The list shows a part of the results. A number with no mark means an inactive call. Cut-off read from the data, not from the text of the source: active = normalized growth mostly below about 0.91 (no sharp cut-off); inconclusive = no clear call, values can overlap the other calls; inactive = mostly above about 0.92.

Assay: chemical genetic growth profiling, strain panel (AID 1159580);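 note: tested at 20 µM; growth read once vehicle control cultures reached saturation at 30 °C; 1 = growth at the plate median or of vehicle wells; lower values mean less growth of the strain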
Conditions: S. cerevisiae deletion strains, growth OD

## O=C1c2c(O)cccc2Cc2cccc(O)c21
Locus YAL013W, strain DEP1, hits give low values
  normalized growth: 1.04
Locus YAL021C, strain ccr4, hits give low values
  normalized growth: 0.958
Locus YAL026C, strain drs2, hits give low values
  normalized growth: 0.988
Locus YAL030W, strain snc1, hits give low values
  normalized growth: 0.986
Locus YBL061C, strain skt5, hits give low values
  normalized growth: 1
Locus YBR009C, strain hhf1, hits give low values
  normalized growth: 0.997
Locus YBR021W, strain FUR4, hits give low values
  normalized growth: 1
Locus YBR023C, strain chs3, hits give low values
  normalized growth: 0.988
Locus YBR171W, strain sec66, hits give low values
  normalized growth: 0.975
Locus YBR229C, strain ROT2, hits give low values
  normalized growth: 0.998
Locus YBR231C, strain swc5, hits give low values
  normalized growth: 0.981
Locus YBR279W, strain paf1, hits give low values
  normalized growth: 0.966
Locus YCL011C, strain gbp2, hits give low values
  normalized growth: 0.973
Locus YCL016C, strain dcc1, hits give low values
  normalized growth: 1.03
Locus YCL029C, strain bik1, hits give low values
  normalized growth: 0.992
Locus YCL061C, strain MRC1, hits give low values
  normalized growth: 0.978
Locus YCL069W, strain vba3, hits give low values
  normalized growth: 1.01
Locus YCR088W, strain abp1, hits give low values
  normalized growth: 1.01
Locus YDL005C, strain med2, hits give low values
  normalized growth: 0.978
Locus YDL035C, strain GPR1, hits give low values
  normalized growth: 1.02
Locus YDL040C, strain nat1, hits give low values
  normalized growth: 0.999
Locus YDL074C, strain BRE1, hits give low values
  normalized growth: 1.04
Locus YDL101C, strain DUN1, hits give low values
  normalized growth: 1.01
Locus YDL134C, strain PPH21, hits give low values
  normalized growth: 1.02
Locus YDL185W, strain tfp1, hits give low values
  normalized growth: 0.999
Locus YDL192W, strain arf1, hits give low values
  normalized growth: 0.994
Locus YDR001C, strain nth1, hits give low values
  normalized growth: 0.988
Locus YDR069C, strain doa4, hits give low values
  normalized growth: 0.946
Locus YDR101C, strain arx1, hits give low values
  normalized growth: 0.99
Locus YDR137W, strain rgp1, hits give low values
  normalized growth: 0.848
Locus YDR159W, strain sac3, hits give low values
  normalized growth: 0.982
Locus YDR162C, strain NBP2, hits give low values
  normalized growth: 1.03
Locus YDR195W, strain ref2
  normalized growth: 1.11
Locus YDR297W, strain sur2, hits give low values
  normalized growth: 1.01
Locus YDR318W, strain mcm21, hits give low values
  normalized growth: 0.994
Locus YDR334W, strain swr1, hits give low values
  normalized growth: 0.936
Locus YDR335W, strain msn5, hits give low values
  normalized growth: 0.999
Locus YDR388W, hits give low values
  normalized growth: 0.992
Locus YDR392W, strain spt3, hits give low values
  normalized growth: 0.986
Locus YDR502C, strain sam2, hits give low values
  normalized growth: 1.01
Locus YEL003W, strain gim4, hits give low values
  normalized growth: 1.03
Locus YEL037C, strain rad23, hits give low values
  normalized growth: 1
Locus YEL061C, strain CIN8 (second series), hits give low values
  normalized growth: 0.986
Locus YEL061C, strain CIN8, hits give low values
  normalized growth: 1
Locus YER015W, strain faa2, hits give low values
  normalized growth: 1.01
Locus YER016W, strain bim1, hits give low values
  normalized growth: 1.01
Locus YER110C, hits give low values
  normalized growth: 0.997
Locus YER111C, strain swi4, hits give low values
  normalized growth: 1.01
Locus YER155C, strain BEM2 (second series), hits give low values
  normalized growth: 0.957
Locus YER155C, strain BEM2, hits give low values
  normalized growth: 0.997
Locus YER167W, strain BCK2, hits give low values
  normalized growth: 1
Locus YFR010W, strain ubp6, hits give low values
  normalized growth: 0.957
Locus YGL078C, strain dbp3, hits give low values
  normalized growth: 0.992
Locus YGL086W, strain mad1, hits give low values
  normalized growth: 1
Locus YGL167C, strain pmr1, hits give low values
  normalized growth: 0.962
Locus YGL173C, strain kem1, hits give low values
  normalized growth: 0.996
Locus YGL227W, strain vid30, hits give low values
  normalized growth: 0.976
Locus YGL240W, strain doc1, hits give low values
  normalized growth: 0.985
Locus YGL248W, strain PDE1, hits give low values
  normalized growth: 1.02
Locus YGL253W, strain hxk2, hits give low values
  normalized growth: 0.963
Locus YGR078C, strain PAC10, hits give low values
  normalized growth: 1.03
Locus YGR135W, strain pre9, hits give low values
  normalized growth: 0.999
Locus YGR252W, strain gcn5, hits give low values
  normalized growth: 1.02
Locus YHR013C, strain ard1, hits give low values
  normalized growth: 1
Locus YHR027C, strain rpn1, hits give low values
  normalized growth: 0.976
Locus YHR030C, strain SLT2, hits give low values
  normalized growth: 1.01 and 1.06
Locus YHR079C, strain IRE1 (second series), hits give low values
  normalized growth: 0.994
Locus YHR079C, strain IRE1, hits give low values
  normalized growth: 1.08
Locus YHR094C, strain hxt1, hits give low values
  normalized growth: 0.993
Locus YHR129C, strain ARP1, hits give low values
  normalized growth: 1.01
Locus YHR142W, strain chs7, hits give low values
  normalized growth: 1.02
Locus YHR200W, strain rpn10, hits give low values
  normalized growth: 1
Locus YIL066C, strain RNR3, hits give low values
  normalized growth: 1.02
Locus YIL073C, strain SPO22, hits give low values
  normalized growth: 1.03
Locus YIL125W, strain kgd1, hits give low values
  normalized growth: 1
Locus YIR030C, strain dcg1, hits give low values
  normalized growth: 0.992
Locus YJL092W, strain hpr5, hits give low values
  normalized growth: 1.01
Locus YJL095W, strain BCK1 (second series), hits give low values
  normalized growth: 0.967
Locus YJL095W, strain BCK1, hits give low values
  normalized growth: 1.05 and 1.06
Locus YJL115W, strain asf1, hits give low values
  normalized growth: 0.982
Locus YJL129C, strain trk1, hits give low values
  normalized growth: 1.05
Locus YJL134W, strain LCB3, hits give low values
  normalized growth: 1.01
Locus YJL154C, strain vps35, hits give low values
  normalized growth: 0.988
Locus YJL164C, strain tpk1, hits give low values
  normalized growth: 1.02
Locus YJL166W, strain qcr8, hits give low values
  normalized growth: 0.984
Locus YJL168C, strain set2, hits give low values
  normalized growth: 0.99
Locus YJL187C, strain SWE1 (second series), hits give low values
  normalized growth: 1.02
Locus YJL187C, strain SWE1, hits give low values
  normalized growth: 1
Locus YJR043C, strain POL32, hits give low values
  normalized growth: 1.06
Locus YJR066W, strain TOR1, hits give low values
  normalized growth: 0.994
Locus YJR075W, strain HOC1, hits give low values
  normalized growth: 1.03
Locus YKL009W, strain mrt4, hits give low values
  normalized growth: 1.01
Locus YKL068W, hits give low values
  normalized growth: 0.99
Locus YKL085W, strain MDH1 (second series), hits give low values
  normalized growth: 0.994
Locus YKL085W, strain MDH1, hits give low values
  normalized growth: 0.994
Locus YKL160W, strain elf1, hits give low values
  normalized growth: 1
Locus YKR001C, strain vps1, hits give low values
  normalized growth: 1.01
Locus YKR026C, strain gcn3, hits give low values
  normalized growth: 0.991
Locus YKR091W, strain srl3, hits give low values
  normalized growth: 0.985
Locus YLL001W, strain dnm1, hits give low values
  normalized growth: 1
Locus YLL026W, hits give low values
  normalized growth: 1
Locus YLL041C, strain sdh2, hits give low values
  normalized growth: 0.997
Locus YLR027C, strain aat2, hits give low values
  normalized growth: 1.03
Locus YLR039C, strain RIC1, hits give low values
  normalized growth: 1.24
Locus YLR058C, strain SHM2, hits give low values
  normalized growth: 1.01
Locus YLR102C, strain apc9, hits give low values
  normalized growth: 0.995
Locus YLR113W, strain HOG1, hits give low values
  normalized growth: 1.13
Locus YLR221C, strain rsa3, hits give low values
  normalized growth: 0.985
Locus YLR258W, strain gsy2, hits give low values
  normalized growth: 0.976
Locus YLR262C, strain YPT6 (second series), hits give low values
  normalized growth: 0.862
Locus YLR262C, strain YPT6, hits give low values
  normalized growth: 1.28
Locus YLR268W, strain sec22, hits give low values
  normalized growth: 1.02
Locus YLR320W, strain mms22, hits give low values
  normalized growth: 0.996
Locus YLR330W, strain CHS5, hits give low values
  normalized growth: 1
Locus YLR342W, strain FKS1 (second series), hits give low values
  normalized growth: 1.01
Locus YLR342W, strain FKS1, hits give low values
  normalized growth: 0.996
Locus YLR357W, strain rsc2, hits give low values
  normalized growth: 0.921
Locus YLR370C, strain arc18, hits give low values
  normalized growth: 0.985
Locus YLR371W, strain rom2, hits give low values
  normalized growth: 1
Locus YLR384C, strain iki3, hits give low values
  normalized growth: 0.974
Locus YLR418C, strain cdc73, hits give low values
  normalized growth: 1.11
Locus YML016C, strain PPZ1, hits give low values
  normalized growth: 1
Locus YML032C, strain rad52, hits give low values
  normalized growth: 0.996
Locus YML120C, strain ndi1, hits give low values
  normalized growth: 1.02
Locus YML124C, strain tub3, hits give low values
  normalized growth: 0.988
Locus YMR058W, strain fet3, hits give low values
  normalized growth: 0.999
Locus YMR078C, strain ctf18, hits give low values
  normalized growth: 0.999
Locus YMR125W, strain sto1, hits give low values
  normalized growth: 0.988
Locus YMR129W, hits give low values
  normalized growth: 0.995
Locus YMR205C, strain PFK2, hits give low values
  normalized growth: 1.03
Locus YMR223W, strain ubp8, hits give low values
  normalized growth: 1
Locus YMR231W, strain pep5, hits give low values
  normalized growth: 0.976
Locus YMR263W, strain SAP30, hits give low values
  normalized growth: 1.02
Locus YMR307W, strain GAS1, hits give low values
  normalized growth: 0.997
Locus YNL067W, strain RPL9B, hits give low values
  normalized growth: 1.04
Locus YNL071W, strain lat1, hits give low values
  normalized growth: 1.02
Locus YNL183C, strain NPR1, hits give low values
  normalized growth: 1
Locus YNL209W, strain ssb2, hits give low values
  normalized growth: 1
Locus YNL233W, strain BNI4, hits give low values
  normalized growth: 1.05
Locus YNL248C, strain rpa49, hits give low values
  normalized growth: 0.906
Locus YNL250W, strain rad50, hits give low values
  normalized growth: 0.99
Locus YNL271C, strain bni1, hits give low values
  normalized growth: 0.989
Locus YNL298W, strain CLA4, hits give low values
  normalized growth: 0.985
Locus YNL307C, strain MCK1, hits give low values
  normalized growth: 1.01
Locus YNL322C, strain KRE1 (second series), hits give low values
  normalized growth: 0.988
Locus YNL322C, strain KRE1, hits give low values
  normalized growth: 1
Locus YNR049C, strain mso1, hits give low values
  normalized growth: 1.01
Locus YNR052C, strain pop2, hits give low values
  normalized growth: 0.993
Locus YOL012C, strain htz1
  normalized growth: 0.791
Locus YOL147C, strain pex11, hits give low values
  normalized growth: 0.997
Locus YOR001W, strain rrp6, hits give low values
  normalized growth: 0.979
Locus YOR061W, strain CKA2, hits give low values
  normalized growth: 1.01
Locus YOR069W, strain VPS5, hits give low values
  normalized growth: 1.01
Locus YOR070C, strain gyp1, hits give low values
  normalized growth: 1.03
Locus YOR080W, strain dia2, hits give low values
  normalized growth: 1
Locus YOR083W, strain WHI5, hits give low values
  normalized growth: 0.954
Locus YOR106W, strain vam3, hits give low values
  normalized growth: 0.898
Locus YOR136W, strain idh2, hits give low values
  normalized growth: 0.993
Locus YOR144C, strain elg1, hits give low values
  normalized growth: 0.996
Locus YOR184W, strain ser1, hits give low values
  normalized growth: 1.02
Locus YOR231W, strain MKK1, hits give low values
  normalized growth: 1.07
Locus YOR265W, strain rbl2, hits give low values
  normalized growth: 0.996
Locus YOR270C, strain vph1, hits give low values
  normalized growth: 0.755 (active)
Locus YOR290C, strain snf2, hits give low values
  normalized growth: 1.02
Locus YOR316C, strain cot1, hits give low values
  normalized growth: 0.997
Locus YPL051W, strain arl3, hits give low values
  normalized growth: 0.914 (active)
Locus YPL078C, strain atp4, hits give low values
  normalized growth: 1.01
Locus YPL106C, strain sse1, hits give low values
  normalized growth: 0.919
Locus YPL240C, strain hsp82, hits give low values
  normalized growth: 0.991
Locus YPL256C, strain CLN2, hits give low values
  normalized growth: 1.17
Locus YPR119W, strain clb2, hits give low values
  normalized growth: 0.988
Locus YPR141C, strain kar3, hits give low values
  normalized growth: 0.993
Locus YPR163C, strain tif3, hits give low values
  normalized growth: 0.997
Locus YPR167C, strain met16, hits give low values
  normalized growth: 1
Strain wtn01, hits give low values
  normalized growth: 0.999
